# Bcl-XL Bim block: inhibitors of Bim-Bcl-XL interaction, human | Q07817 | Bim peptide-Bcl-XL binding, bead flow cytometry, fluorescence | inhibition, % at 10 µM | 0.04% of 190,000 active | AID 1007
# Bim-Bcl-2: disrupts Bim peptide binding to human Bcl-2; P10415; Bead-based flow cytometry, Bim peptide-Bcl-2 binding; inhibition, % at 10 µM; 0.06% of 190,000 active; AID 950; in the data active = inhibition above about 40%;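 also: 0% = no compound wells with probe peptide and 100% = reference peptide inhibitor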
# Bim-Bfl-1: disrupts Bim binding to human Bfl-1. Q16548. Bead-based flow cytometry, Bim-Bfl-1 binding inhibition. inhibition, % at 10 µM. 0.12% of 190,000 active;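 also: 0% = wells without compound plus tracer and 100% = blocker peptide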
# Target sequence (Q16548 whole entry, looked up): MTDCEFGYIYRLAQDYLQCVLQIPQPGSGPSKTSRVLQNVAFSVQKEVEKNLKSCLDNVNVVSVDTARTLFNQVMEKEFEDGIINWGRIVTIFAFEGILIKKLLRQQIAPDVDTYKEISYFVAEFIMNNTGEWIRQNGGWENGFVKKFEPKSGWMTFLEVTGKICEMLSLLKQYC
# Bim-Bcl-W: inhibitors of Bim-Bcl-W interaction, human. Q92843. bead-based flow cytometry, Bim peptide-Bcl-W binding. inhibition, % at 10 µM. 0.02% of 190,000 active;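 also: 0% = bound tracer without compound and 100% = peptide blocker; higher means less fluorescent Bim peptide bound to Bcl-W beads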
# Bim-Bcl-B: inhibitors of Bim-Bcl-B interaction, human | Q9HD36 | bead-based flow cytometry, Bim peptide-Bcl-B binding | inhibition, % at 10 µM | 0.073% of 190,000 active | AID 951;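 also: 0% = tracer peptide without compound and 100% = reference inhibitor peptide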
# Target sequence (Q9HD36 whole entry, looked up): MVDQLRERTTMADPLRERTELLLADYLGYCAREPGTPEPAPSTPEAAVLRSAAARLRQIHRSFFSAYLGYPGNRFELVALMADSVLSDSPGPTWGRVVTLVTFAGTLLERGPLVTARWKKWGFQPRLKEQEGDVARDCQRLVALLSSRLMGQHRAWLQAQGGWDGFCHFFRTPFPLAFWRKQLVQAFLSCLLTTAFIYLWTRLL
# Pf gametocyte: P. falciparum stage V gametocyte viability inhibition; P. falciparum stage V gametocytes, ATP luminescence, 24 h; inhibition, % at 10.9 µM; 0.065% of 150,000 active; AID 743093;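 active = inhibition above the mean plus 3 SD of compounds within the control limits, set per campaign, cut at about 38% in these data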;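 also: 0% = DMSO wells and 100% = medium only without gametocytes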
# Bim-BclXL dose: Bim-Bcl-XL interaction regulation, dose confirmation | shares compounds with Bim-Bfl-1 | inhibition of binding at 100 µM | AID 2084 | bead-based flow cytometry, Bim-Bcl-XL binding | 40 tested, under 10 active; call rule not given here
# * marks the source's active call; other numbers are inactive results; nt = not tested or not shown. In the library only some 0.2% were active in any assay of this set; here they are far more common. Rule as the data show it, unless noted: active = inhibition above about 40%.
SMILES,Bcl-XL Bim block,Bim-Bcl-2,Bim-Bfl-1,Bim-Bcl-W,Bim-Bcl-B,Pf gametocyte,others
CC1(C)SC(=S)N(NC(=O)Nc2ccccc2)C1N(O)C(=O)Nc1cccc2ccccc12 (stereo not given),45*,38,48*,37,32,1,
O=[N+]([O-])c1c(NCCCO)cc(Sc2nc3ccccc3s2)c2nonc12,1,8,61*,8,3,nt,Bim-BclXL dose=-1
Cc1cc(C)c(O)c(NC(=S)NC(=O)Cc2ccccc2)c1,nt,nt,nt,nt,nt,-2,
COc1ccc(-c2nc(NC(=O)Cn3cnnn3)sc2C)cc1,-2,2,-2,0,-3,-2,
CCCc1ccc(-c2cc(C(=O)NN3CCOCC3)c3ccccc3n2)cc1,-1,0,-1,-3,-5,1,
COc1ccc(N2C(=O)C(Cl)=C(NC3C(=O)N(c4ccccc4)N(C)C3C)C2=O)cc1 (stereo not given),nt,nt,nt,nt,nt,nt,Bim-BclXL dose=-3.9
CC(C)c1ccc(S(=O)(=O)/N=C2/C=CC(=O)c3ccccc32)cc1,1,6,42*,9,-16,nt,
COc1cc(NC(=O)CSCc2ccccc2)c(C(=O)O)cc1OC,nt,nt,nt,nt,nt,14,
COc1ccccc1NC(=O)c1ccc(COc2ccccc2OC)cc1,nt,nt,nt,nt,nt,6,
O=C(NCc1ccccc1)c1ccc2nc(-c3ccco3)c(-c3ccco3)nc2c1,7,17,43*,19,5,nt,Bim-BclXL dose=15
CCOC(=O)c1ccc(NC(=O)CSCCC(=O)O)cc1,61*,90*,50*,62*,84*,nt,
COc1cc(CNc2ccc(N3CCCC3)cc2)ccc1OCc1ccccc1,3,24,47*,32,0,-9,
Cc1c(C(=O)NC(=S)Nc2ccc(N3CCOCC3)cc2)cccc1[N+](=O)[O-],0,3,3,1,2,29,
COc1cccc(OC)c1C(=O)Nn1c(C2CCC2)nc2ccccc2c1=O,-1,-3,0,1,0,-11,
CCOC(=O)CSc1nc2cc3c(cc2cc1C#N)OCO3,-2,-4,1,-4,-4,nt,
C=CCNc1nc2c(c(=O)[nH]c(=O)n2C)n1CCCc1ccccc1,nt,nt,nt,nt,nt,-16,
O=C1C(Cl)=C(N2CCN(c3ccccc3[N+](=O)[O-])CC2)C(=O)c2ccccc21,1,15,68*,27,-17,4,Bim-BclXL dose=4.3
CCOC(=O)c1cc2c(=O)n3cccc(C)c3nc2n(Cc2ccco2)c1=NC(=O)c1cccnc1,9,14,40*,20,12,nt,
COc1ccccc1OCCOCCOc1ccccc1Cl,-6,-3,-4,-6,-7,51*,
C[C@H](CO)N1C[C@H](C)[C@@H](CN(C)S(=O)(=O)c2cn(C)cn2)Oc2ccc(NC(=O)Cn3cnnn3)cc2C1=O,nt,nt,nt,nt,nt,-4,
CCOc1cc(NC(=S)NCC2CCCO2)c(OCC)cc1NC(=O)c1ccc(OC)cc1 (stereo not given),-3,-9,-12,-3,-7,-6,
COCCN=c1scc(-c2cccs2)n1/N=C/c1ccc(O)c(O)c1O,6,21,40*,21,0,25,
CC(C(=O)Nc1ccccc1Oc1ccccc1)c1ccccc1 (stereo not given),-5,-3,-2,-2,0,60*,
Cc1cc2nc(/C(C#N)=C/c3ccncc3)[nH]c2cc1C,39,44*,38,47*,34,-5,
O=S1(=O)N=C(N(CCO)/N=C/c2ccncc2)c2ccccc21,40*,12,7,30,23,10,
SMILES,Bcl-XL Bim block,Bim-Bcl-2,Bim-Bfl-1,Bim-Bcl-W,Bim-Bcl-B,Pf gametocyte,others
Cc1c(N2C(=O)c3ccc4c5c(ccc(c35)C2=O)CC4)c(=O)n(-c2ccccc2)n1C,4,17,3,5,58*,nt,
CCOC(=O)Cc1cc(=O)[nH]c(Nc2nc3ccccc3o2)n1,-1,-3,-6,-1,-3,nt,
CCN=c1scc(C)n1/N=C/c1cc(Br)c(O)c(Br)c1,-2,-2,-5,-3,-5,-4,
CCC(/C=C1\Sc2ccc(OC)cc2N1CC)=C\c1sc2ccc(OC)cc2[n+]1CCCS(=O)(=O)[O-],3,5,-1,1,4,0,
CCOC(=O)c1c2c3c(cccc3[nH]c1=O)C(=O)c1ccccc1-2,23,10,5,16,4,nt,
CC[C@H]1C(=O)[C@@H](Cc2ccccc2)[C@@H]2CCN3C(=O)CCC[C@H]1[C@H]23,nt,nt,nt,nt,nt,-50,
Cc1cccc(-n2ccnc2CN2CCC(CO)(Cc3ccccc3)CC2)c1,nt,nt,nt,nt,nt,6,
Cc1ccc2c(c1)[C@@H]1[C@H](CO2)[C@H](c2ccccc2)[C@]2(C)C(=O)N[C@H](C)C(=O)N12,nt,nt,nt,nt,nt,-22,
COc1ccc(CNC(=S)Nc2ccc(OC)cc2)cc1,-7,-5,-16,-6,-6,-11,
Cc1nnc(Sc2cc(NCCO)c([N+](=O)[O-])c3nonc23)s1,3,12,55*,14,0,nt,Bim-BclXL dose=8.4
COCCN=c1scc(-c2ccccc2)n1/N=C/c1c[nH]c2ccccc12,-10,-8,-15,-6,-13,-2,
COc1ccc(S(=O)(=O)NCCCn2ccnc2)cc1C(C)(C)C,nt,nt,nt,nt,nt,6,
CC(=O)Nc1ccc(-n2cc(-c3ccccc3)[nH]c2=S)cc1,-5,-1,27,-1,-37,nt,Bim-BclXL dose=-10
COc1ccc(N2C(=O)C(Cl)=C(Oc3cccc(OC)c3)C2=O)cc1,-8,2,43*,0,-39,nt,Bim-BclXL dose=-8.2
CCCCC(C(=O)OCC)C(N)Cc1ccc(F)cc1 (stereo not given),83*,58*,7,24,76*,-2,
Cc1nc2ccc(NC(=O)c3ccc(Cl)c([N+](=O)[O-])c3)cc2s1,-7,-6,-5,-6,-7,5,
Cc1ccc(-c2csc3nc[nH]c(=S)c23)cc1,-11,1,0,-4,-12,51*,
Oc1ccc(NCc2ccccc2OCc2ccccc2)cc1,1,11,34,16,-10,-6,Bim-BclXL dose=-0.78

# Source: PubChem
